# Compound activity (PubChem BioAssay)
# TRPV1 agonist = HTS Assay for Compounds that Act as Agonists of the Vanilloid Receptor 1 | Transient receptor potential cation channel subfamily V member 1 (Homo sapiens), Q8NER1 | TRPV1-expressing cells, Fluo-8 calcium influx, agonist mode | activation, % at 8.33 µM | 320,000 tested, 0.19% active | AID 540275, 2011; in the data active = activation above about 80%; inconclusive = between about 30% and that limit; note: 0% is about no effect
#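 TRPV1-expressing cells were cultured overnight at 35.5C and loaded with Fluo-8 calcium dye for 40 to 90 min at room temperature. After a 10 s baseline, compound was added and calcium influx was read kinetically for 3 min (ex 480/em 520 nm).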
# hERG WT inh = qHTS for Inhibitors of KCHN2 3.1: Wildtype qHTS. Voltage-gated inwardly rectifying potassium channel KCNH2 (Homo sapiens), Q12809. U2OS, BacMam KCNH2, thallium flux FluxOr; active compounds read low. activity change, % at 1.84 µM. 340,000 tested, 0.37% active. AID 720551, 2013;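 active = maximum activity change below -70%; inconclusive = maximum activity change between -70% and -50%; inactive = maximum activity change above -50%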; note: % is set by controls: 0 for no effect and ±100 for the full control effect
# Target sequence (Q12809 whole entry, looked up): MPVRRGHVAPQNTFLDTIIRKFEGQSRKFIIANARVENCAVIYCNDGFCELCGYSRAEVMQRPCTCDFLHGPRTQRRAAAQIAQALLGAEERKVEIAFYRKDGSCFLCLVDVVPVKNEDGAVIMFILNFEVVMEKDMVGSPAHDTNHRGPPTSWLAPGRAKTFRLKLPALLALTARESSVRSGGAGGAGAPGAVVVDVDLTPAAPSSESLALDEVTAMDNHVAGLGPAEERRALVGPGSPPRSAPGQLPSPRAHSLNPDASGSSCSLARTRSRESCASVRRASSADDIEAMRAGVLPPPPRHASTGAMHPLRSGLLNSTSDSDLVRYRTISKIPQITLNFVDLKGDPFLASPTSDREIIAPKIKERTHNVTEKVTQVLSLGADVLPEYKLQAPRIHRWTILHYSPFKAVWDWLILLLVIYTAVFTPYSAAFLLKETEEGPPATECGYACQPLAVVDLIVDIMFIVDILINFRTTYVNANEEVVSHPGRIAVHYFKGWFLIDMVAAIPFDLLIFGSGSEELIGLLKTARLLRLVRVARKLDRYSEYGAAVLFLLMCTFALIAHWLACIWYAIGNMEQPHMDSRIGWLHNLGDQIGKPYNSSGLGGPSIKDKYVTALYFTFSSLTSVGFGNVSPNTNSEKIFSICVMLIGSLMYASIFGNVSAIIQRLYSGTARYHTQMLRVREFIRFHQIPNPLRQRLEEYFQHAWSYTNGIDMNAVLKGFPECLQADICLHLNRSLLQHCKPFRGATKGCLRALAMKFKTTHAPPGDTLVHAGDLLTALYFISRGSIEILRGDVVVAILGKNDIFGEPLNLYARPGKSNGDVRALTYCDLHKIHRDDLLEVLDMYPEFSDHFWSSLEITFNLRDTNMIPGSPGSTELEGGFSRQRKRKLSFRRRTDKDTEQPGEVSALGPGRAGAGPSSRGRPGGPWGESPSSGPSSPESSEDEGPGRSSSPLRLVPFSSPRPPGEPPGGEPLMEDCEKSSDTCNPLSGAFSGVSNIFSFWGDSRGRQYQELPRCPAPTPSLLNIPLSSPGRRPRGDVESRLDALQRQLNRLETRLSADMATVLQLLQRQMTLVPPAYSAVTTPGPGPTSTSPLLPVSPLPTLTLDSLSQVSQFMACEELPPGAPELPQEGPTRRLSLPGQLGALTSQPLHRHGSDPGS
#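 U2OS cells transduced with wild-type KCNH2 virus are loaded with FluxOr dye for 45 min, and thallium flux is measured in kinetic reads before and after stimulation buffer. Rate constants are normalized to DMSO controls.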
# TRPV1 PAM = HTS Assay for Compounds that Act as Potentiators of the Vanilloid Receptor 1 | TRPV1-expressing cells, Fluo-8 calcium influx, capsaicin EC20 potentiation | potentiation, % at 8.33 µM | 320,000 tested, 0.02% active; in the data active = potentiation above about 80%; inconclusive = between about 30% and that limit; note: 0% is about no effect
#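 TRPV1-expressing cells were cultured overnight at 35.5C and loaded with Fluo-8 calcium dye for 40 to 90 min at room temperature. After a 10 s baseline, compound was added and calcium influx was read kinetically for 3 min (ex 480/em 520 nm).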
# MBNL1 CUG block = qHTS Assay for Inhibitors of MBNL1-poly(CUG) RNA binding; 280,000 tested, 0.036% active; Muscleblind-like protein 1 (Homo sapiens), Q9NR56; TR-FRET MBNL1-His/biotin-(CUG)12 binding, 665/545 ratio; AID 2675, 2010; Potency, µM (doses to about 57.5 µM), for the others: top-dose activity change, negative = inhibition, most hits filed as inhibitors; active = well fitted inhibition curve with a large enough effect in the signal ratio, with a control signal flat, not every such curve was filed as active; inconclusive = small, poorly fitted or top-dose-only effect, or effect the other way, or a change in a side signal; inactive = no such curve, though single readings can be large or run the other way; the % refers to the signal ratio; note: potency is the fitted concentration of half-maximal effect; % is set by controls: 0 for no effect and ±100 for the full control effect
#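 Compound titration spanned 92 nM–58 uM against the MBNL1-His/biotin-(CUG)12 complex. After 60 min at room temperature with 5 nM streptavidin-XL665 and 0.055 ng/ul terbium anti-His, ratiometric 665/545 nm emission (Ex 340 nm) normalized to controls.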
# KCNH2 3.1 block = qHTS for Inhibitors of KCHN2 3.1: Mutant qHTS; Potassium voltage-gated channel subfamily H member 2, brain isoform KCNH2 3.1 (human); U2OS KCNH2 3.1, thallium flux FluxOr; active compounds read low; activity change, % (tested at about 1.8 µM); 340,000 tested, 0.95% active; AID 720553, 2013;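 active = maximum activity change below -70%; inconclusive = maximum activity change from -70% to -50%; inactive = maximum activity change above -50%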;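 note: thallium influx rate constant from kinetic fluorescence after stimulation buffer; % is set by controls: 0 for no effect and ±100 for the full control effect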
#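 U2OS cells transduced with KCNH2 3.1 mutant virus (1.77 x 10^8 /mL, 4 h), plated overnight at 37 C, loaded 45 min with FluxOr dye plus Red40 quencher. Thallium flux rate constant from kinetic reads after stimulation buffer, normalised to controls.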
# * marks the source's active call; other numbers are inactive results; ? = inconclusive; / = not tested or not shown; [ ] = dose if it differs, or a comment. Sampled rows, rich in hits. Any-hit rate of the full collection: about 1.3%.
SMILES,TRPV1 agonist,hERG WT inh,TRPV1 PAM,MBNL1 CUG block,KCNH2 3.1 block
CNc1ccc2c3c(cccc13)C(=O)N(C)C2=O,102.6*,-15.0,-2.9,?,-6.8
COc1ccc(C[C@H]2CN3C(=NC[C@@H]3Cc3ccc(O)cc3)N2C[C@H](C)NC(=O)c2ccc(C)c(Br)c2)cc1,-0.5,-163.5*,-9.3,-13.1%,-17.0
CNC(=O)CSc1nnc(-c2ccco2)n1-c1cc(C)ccc1C,1.1,-139.9*,0.0,3.2%,-0.3
CCCCNc1c(-c2ccc(OC)c(SC(C)CC)c2)nc2cc(C)ccn12 (configuration not stated),/,3.5,/,/,-82.2*
O=c1c(-c2ccc3c(c2)OCCO3)coc2cc(OC3OC(CO)C(O)C(O)C3O)ccc12 (configuration not stated),-4.8,1.8,12.9,4.8%,-6.4
OC1CCC(Nc2ncnc3sccc23)CC1 (configuration not stated),-1.0,-14.0,0.8,-1.1%,17.3
CN(/N=C/c1cc(Cl)cc(Cl)c1O)c1c(Cl)cccc1[N+](=O)[O-],-2.9,22.9,-1.6,-20.1%,-2.2
COc1ccc(-c2oc3ccccc3c2C(=O)OCc2ccccc2)cc1,4.1,13.3,3.7,2.0%,-11.8
CN(C)CCNC(=O)c1cc2c(s1)-c1ccc(Cl)cc1SC2,4.9,-112.9*,-5.9,?,-80.5*
COc1cc(OC)c(OC)cc1CCC(C)NCCC(c1ccccc1)c1ccccc1 (configuration not stated),5.4,?,18.6,-6.3%,-92.1*
CCCCCn1c(=O)[nH]c2cc(C(=O)NCCCN(CC)CC)ccc2c1=O,2.0,5.4,-11.6,1.1%,-83.7*
CCOC(=O)C1(CC2CC2)CCN(Cc2cc(Cl)c(O)c(OC)c2)CC1,1.2,8.8,-6.0,-28.9%,-1.1
O=C(CSc1nnc2c(n1)[nH]c1ccccc12)Nc1ccc(S(=O)(=O)Nc2ncccn2)cc1,0.9,/,?,?,-8.5
O=C(Cc1ccccc1)NCCCc1ccccc1,-0.4,1.2,19.5,-2.1%,-8.2
CC(NCC1(N2CCOCC2)CCCCC1)C(=O)Nc1ccc(Cl)cc1Cl (configuration not stated),?,-26.6,-22.7,2.3%,-8.5
C(=N\N=C\c1cccs1)/c1cccs1,3.6,-0.6,-8.6,/,-0.9
CCC(=O)Nc1ccc(NC(=O)CSc2nnnn2-c2ccc3c(c2)OCCO3)cc1,1.8,4.0,-10.7,-5.1%,-4.2
CC(C)n1cc(CN2CCCC(C(=O)Nc3cccc(-c4cc5ccccc5[nH]4)c3)C2)cn1 (configuration not stated),0.1,-19.3,24.2,4.0%,-94.6*
O=C(NN1C(=O)C2C3C=CC(C3)C2C1=O)c1cccc(Cl)c1 (configuration not stated),-1.4,-78.0*,1.9,-8.9%[11.5 µM],-15.5
COc1ccc(C(=O)NC2CC2)cc1OC1CCN(Cc2cc(C)c(C)cc2C)CC1,23.9,?,4.3,-1.7%,-75.4*
Cc1cc(C)c(O)c(NC(=S)NC(=O)Cc2ccccc2)c1,80.6*,6.3,4.6,-6.8%,14.6
CCCCSc1nc2sc3c(c2c(=O)[nH]1)CC(C)(CC)OC3 (configuration not stated),0.7,0.3,-5.8,-0.4%,-4.4
CCN(Cc1ccccc1)C(=O)CSc1ccccc1C(=O)O,-0.1,-232.9*,0.7,-1.1%,-176.1*
Clc1cccc(Cl)c1CNCCCSc1ncccn1,-2.3,4.9,7.1,-4.4%,-3.1
CC1(c2ccc(OC(F)F)cc2)NC(=O)N(CC(=O)N2CCN(C(=O)c3ccco3)CC2)C1=O (configuration not stated),0.3,-4.9,-0.2,/,-5.7
SMILES,TRPV1 agonist,hERG WT inh,TRPV1 PAM,MBNL1 CUG block,KCNH2 3.1 block
CCC(Oc1ccc(C)c(C)c1)C(=O)N1CCCN(C)CC1 (configuration not stated),1.4,4.6,2.7,-6.2%,4.9
Cc1ccc(OCCn2cc(/C=N/NC(=O)c3ccncc3)c3ccccc32)cc1,6.5,-186.8*,10.8,19.1%,-5.4
CCCCN1CC(=O)N2[C@H](c3ccc(Cl)cc3)[C@@H]3C(=O)N(CC)C(=O)[C@@H]3[C@]2(Cc2ccccc2)C1=O,-0.9,5.8,-16.6,-3.1%,-24.2
CSCCC(NC(=O)c1ccccc1Br)C(=O)Nc1ccc(C)cc1 (configuration not stated),3.1,-1.0,-5.8,-7.0%,-9.2
Cc1c(C(=O)Nc2ccccc2)cnn1-c1ccccc1,/,-3.1,/,/,0.3
CC(=O)c1c(OCC(=O)O)ccc2c(C)cc(=O)oc12,0.0,2.4,-9.4,-1.6%,-117.0*
O=C(NC1CC1)C1=NOC(CNc2ncc(C(F)(F)F)cc2Cl)C1 (configuration not stated),80.0*,20.2,-5.1,-5.2%,-1.9
Clc1nc2ccccc2cc1-c1nnn(-c2ccccc2Br)n1,/,-73.2*,/,/,-13.3
COc1ccc(CN2CCc3c([nH]c4ccccc34)C2)c(OC)c1C,13.5,15.0,-0.6,11.8%,-79.4*
COc1ccc(CNC(=O)COC(=O)/C=C/c2cccc(Br)c2)cc1OC,86.6*,-8.9,?,1.2%,5.6
COc1ccc(C(=O)N/N=C/c2ccc(OC)c(CN3CCCc4ccccc43)c2)cc1,3.9,2.6,3.3,/,-4.6
CC(C)(O)C#Cc1ccc(C(=O)NCCC(=O)O)s1,-2.4,4.0,4.1,-1.4%,-7.4
CCOC(=O)C1CCCN(C(=O)C2CCN(C(=O)Nc3ccccc3)CC2)C1 (configuration not stated),-1.1,0.0,0.8,/,-7.1
O=C(O)CC1S/C(=N\N=C2CCCCCC2)N(c2ccccc2)C1=O (configuration not stated),0.2,-104.4*,-5.8,2.0%,14.6
Cn1cc(CN2CCC(n3nccc3NC(=O)c3ccccc3Cl)CC2)c2ccccc21,1.8,-78.9*,9.1,-6.1%,-14.7
CC(=O)N1CCN(C(=O)c2cc(S(=O)(=O)N3CCN(c4ccccc4)CC3)ccc2Cl)CC1,0.2,20.5,?,/,-9.7
COc1ccc(OCC(=O)N2CCCC(Nc3ccc(C)c(C)c3)C2)cc1 (configuration not stated),/,-9.2,/,/,-87.5*
CCOC(=O)C1(CCc2ccccc2)CCN(Cc2cnc(N(C)C)s2)CC1,3.6,-86.2*,-13.1,6.4%,-112.0*
COc1ccccc1Nc1nc(N)nc(CN2CCCCCC2)n1,-2.8,-2.6,-2.6,-7.6%,-18.6
CC(C)CNC(=O)C1CCN(c2ccc(S(=O)(=O)N3CCOCC3)cc2Cl)CC1,-1.7,-7.9,-39.9,1.7%,13.3
O=C(CSc1nnnn1C1CC1)Nc1cc(S(=O)(=O)N2CCCC2)ccc1Cl,/,0.8,/,/,4.2
C[C@@H]1CN([C@@H](C)CO)C(=O)c2cc(Br)cnc2O[C@H]1CN(C)C(=O)Cc1cccnc1,/,-14.7,/,/,-2.9
Cc1nc(NC(=S)NC(=O)c2ccco2)sc1C(=O)N(C)C,-0.9,-122.5*,1.6,-5.4%,3.1
Cc1ccc(SC[C@H](c2ccccc2)N2CCN(CCc3ccccc3)CCC2=O)cc1,-1.8,-141.6*,-12.2,-0.4%,-114.0*
